# Assay results as given in PubChem BioAssay (NCATS).
# Results filed as inconclusive are left out. Calls of active or inactive are those of the source. Calls come from the whole dose curve; as a rule, active = well fitted curve in the direction sought with a large enough effect; inconclusive = small, poorly fitted or top-dose-only effect, or another doubt; inactive = no such curve, though single readings can be large; an effect the other way counts as inactive or inconclusive.
# System: not listed separately
# Assay: Cytometry Cell-Based qHTS for Inhibitors of the mTORC1 Signaling Pathway in MEF cells (AID 2668);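 note: Tsc2-/- p53-/- mouse embryonic fibroblasts stably re-expressing wild-type Tsc2; percent cells positive for phospho-rpS6 Ser235/236 relative to propidium iodide stain; plate controls were DMSO wells for no effect and 7.5 nM rapamycin control wells for full effect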
# Conditions: mTORC1 pathway readout; series mostly up to 38.3 µM; activity change, negative = inhibition: at the top concentration
# Procedure, shortened: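 In MEFs grown in DMEM + 10% FBS, a 24 hrs compound exposure preceded imaging of phospho-rpS6 Ser235/236 by laser-scanning cytometry.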
row,Structure (SMILES),"activity change, negative = inhibition"
1,C[C@]12CCC(=O)C=C1CC[C@@H]1[C@@H]2[C@@H](O)C[C@@]2(C)[C@H]1CC[C@]2(O)C(=O)CO,0% (inactive)
2,O=C(O)COCCN1CCN(C(c2ccccc2)c2ccc(Cl)cc2)CC1 (stereo not given),-1.24% (inactive)
3,NNCCc1ccccc1,-9.05% (inactive)
4,NC(N)=NC(=O)c1nc(Cl)c(N)nc1N,-0.567% (inactive)
5,Cc1[nH]c(=O)c(C#N)cc1-c1ccncc1,9.53% (inactive)
6,NC[C@H](O)c1ccc(O)c(O)c1,3.43% (inactive)
7,Cc1[nH]c(=O)c(C#N)cc1-c1ccc2nccn2c1,-9.09% (inactive)
8,OC(CCN1CCCCC1)(c1ccccc1)C1CC2C=CC1C2 (stereo not given),5.63% (inactive)
9,O=C1CCc2cc(OCCCCc3nnnn3C3CCCCC3)ccc2N1,-4.59% (inactive)
10,Cc1oncc1C(=O)Nc1ccc(C(F)(F)F)cc1,-24.7% (inactive)
11,Nc1ncnc2nc(-c3ccc(N4CCOCC4)nc3)cc(-c3cccc(Br)c3)c12,-2.78% (inactive)
12,Nc1nc2ccc(OC(F)(F)F)cc2s1,-6.5% (inactive)
13,Nc1nc2c(ncn2COCCO)c(=O)[nH]1,1.43% (inactive)
14,Clc1cccc(Cl)c1NC1=NCCN1,4.99% (inactive)
15,c1ccc([C@H]2CN3CCSC3=N2)cc1,4.57% (inactive)
16,CC(C)(Sc1ccc(CCN(CCCCC2CCCCC2)C(=O)NC2CCCCC2)cc1)C(=O)O,-1.55% (inactive)
17,Cn1cnc([N+](=O)[O-])c1Sc1ncnc2nc[nH]c12,10.9% (inactive)
18,CCC(C)N(C)C(=O)c1cc2ccccc2c(-c2ccccc2Cl)n1 (stereo not given),1.26% (inactive)
19,Oc1ccc(C2CNCCc3c2cc(O)c(O)c3Cl)cc1 (stereo not given),-2.3% (inactive)
20,CCOC(=O)C1=C[C@]2(CC)CCCN3CCc4c(n1c1ccccc41)[C@@H]32,3.93% (inactive)

# System: not listed separately
# Assay: Validation screen for small molecules that induce DNA re-replication in MCF 10A normal breast cells (AID 463097); note: nearly all actives have a fitted effect of over 60% in size; note: potency is the fitted concentration of half-maximal effect; for re-replication induction: 0% is about no effect
# Conditions: MCF 10A cells, DNA re-replication phenotype imaging; series mostly up to 46.1 µM; re-replication induction: at the top concentration
# Procedure, shortened: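 Following 48 hr compound incubation (37 C, 5% CO2), MCF 10A cells receive Hoechst for 40 min at 37 C. Nuclei are then scanned (excitation 405 nm, emission 500-530 nm) for total fluorescence intensity.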
Structure (SMILES),re-replication induction,Potency
NNCCc1ccccc1,9.89% (inactive),
NC(N)=NC(=O)c1nc(Cl)c(N)nc1N,-3.94% (inactive),
NCCc1ccc(O)c(O)c1,-7.49% (inactive),
Cc1[nH]c(=O)c(C#N)cc1-c1ccncc1,-0.252% (inactive),
NC[C@H](O)c1ccc(O)c(O)c1,0.938% (inactive),
Cc1[nH]c(=O)c(C#N)cc1-c1ccc2nccn2c1,-2.32% (inactive),
O=C1CCc2cc(OCCCCc3nnnn3C3CCCCC3)ccc2N1,4.15% (inactive),
Nc1nc2c(ncn2COCCO)c(=O)[nH]1,1.28% (inactive),
Clc1cccc(Cl)c1NC1=NCCN1,2.52% (inactive),
c1ccc([C@H]2CN3CCSC3=N2)cc1,-0.539% (inactive),
CC(C)(Sc1ccc(CCN(CCCCC2CCCCC2)C(=O)NC2CCCCC2)cc1)C(=O)O,,12.6 µM (active)
CCC(C)N(C)C(=O)c1cc2ccccc2c(-c2ccccc2Cl)n1 (stereo not given),-1.83% (inactive),
Oc1ccc(C2CNCCc3c2cc(O)c(O)c3Cl)cc1 (stereo not given),4.56% (inactive),
CCOC(=O)C1=C[C@]2(CC)CCCN3CCc4c(n1c1ccccc41)[C@@H]32,14.4% (inactive),

# Target: Ubiquitin carboxyl-terminal hydrolase 2 (Homo sapiens) (UniProt O75604)
# Assay: qHTS Validation Assay for Inhibitors of Ubiquitin-specific Protease USP2a Using CHOP2 as the Reporter (AID 463106);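 note: plate controls were DMSO for no effect and full inhibition by NEM for full effect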
# Conditions: USP2a cleavage of CHOP2 reporter, enzymatic; series mostly up to 38.3 µM; activity, negative = inhibition: at the top concentration
# Procedure, shortened: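 USP2 core (10nM final) was preincubated with compound for 30min at RT in 20mM Tris-HCl pH 8.0, 2mM CaCl2, 2mM beta-mercaptoethanol, 0.05% CHAPS. Ub-CHOP2 and reporter substrate (25nM each) were added, and fluorescence (Ex 485/Em 531nm) was read after 60min.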
# Chain of Ubiquitin carboxyl-terminal hydrolase 2 (Homo sapiens) (O75604 whole entry, looked up): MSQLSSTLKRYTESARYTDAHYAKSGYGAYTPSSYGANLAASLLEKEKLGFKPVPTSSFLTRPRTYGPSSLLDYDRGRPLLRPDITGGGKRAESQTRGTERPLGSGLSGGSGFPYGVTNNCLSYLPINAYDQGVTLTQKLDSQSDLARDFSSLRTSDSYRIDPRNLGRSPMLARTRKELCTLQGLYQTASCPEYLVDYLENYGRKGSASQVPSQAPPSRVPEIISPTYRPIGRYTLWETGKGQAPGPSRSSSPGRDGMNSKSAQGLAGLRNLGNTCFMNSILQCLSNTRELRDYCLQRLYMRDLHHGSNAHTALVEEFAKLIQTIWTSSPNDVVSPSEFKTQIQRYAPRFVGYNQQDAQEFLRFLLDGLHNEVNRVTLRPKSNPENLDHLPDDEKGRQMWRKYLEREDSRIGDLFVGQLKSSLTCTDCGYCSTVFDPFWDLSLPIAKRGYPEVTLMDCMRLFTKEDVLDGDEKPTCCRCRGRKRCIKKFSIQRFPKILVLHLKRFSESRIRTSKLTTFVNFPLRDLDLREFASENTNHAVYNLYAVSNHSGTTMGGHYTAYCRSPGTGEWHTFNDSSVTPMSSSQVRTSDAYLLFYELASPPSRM
row,Structure (SMILES),"activity, negative = inhibition"
1,CCOC(=O)N1CCC(=C2c3ccc(Cl)cc3CCc3cccnc32)CC1,-5.94% (inactive)
2,O=C(Nc1nc2ccccc2n1CCN1CCOCC1)c1cccc([N+](=O)[O-])c1,-0.147% (inactive)
3,C[C@]12CCC(=O)C=C1CC[C@@H]1[C@@H]2[C@@H](O)C[C@@]2(C)[C@H]1CC[C@]2(O)C(=O)CO,-2.09% (inactive)
4,O=C(O)COCCN1CCN(C(c2ccccc2)c2ccc(Cl)cc2)CC1 (stereo not given),0.787% (inactive)
5,NNCCc1ccccc1,0.475% (inactive)
6,NC(N)=NC(=O)c1nc(Cl)c(N)nc1N,-0.427% (inactive)
7,NCCc1ccc(O)c(O)c1,1.57% (inactive)
8,Cc1[nH]c(=O)c(C#N)cc1-c1ccncc1,-0.0627% (inactive)
9,NC[C@H](O)c1ccc(O)c(O)c1,2.3% (inactive)
10,Cc1[nH]c(=O)c(C#N)cc1-c1ccc2nccn2c1,-1.19% (inactive)
11,Cc1cccc(-c2[nH]c(C(C)(C)C)nc2-c2ccc3nccnc3c2)n1,1.32% (inactive)
12,OC(CCN1CCCCC1)(c1ccccc1)C1CC2C=CC1C2 (stereo not given),-1.8% (inactive)
13,O=C1CCc2cc(OCCCCc3nnnn3C3CCCCC3)ccc2N1,1.61% (inactive)
14,Cc1oncc1C(=O)Nc1ccc(C(F)(F)F)cc1,-0.509% (inactive)
15,Nc1ncnc2nc(-c3ccc(N4CCOCC4)nc3)cc(-c3cccc(Br)c3)c12,-0.522% (inactive)
16,Nc1nc2ccc(OC(F)(F)F)cc2s1,3.77% (inactive)
17,Clc1cccc(Cl)c1NC1=NCCN1,-0.148% (inactive)
18,c1ccc([C@H]2CN3CCSC3=N2)cc1,0.164% (inactive)
19,Cn1cnc([N+](=O)[O-])c1Sc1ncnc2nc[nH]c12,-1.47% (inactive)
20,CCC(C)N(C)C(=O)c1cc2ccccc2c(-c2ccccc2Cl)n1 (stereo not given),1.75% (inactive)
21,Oc1ccc(C2CNCCc3c2cc(O)c(O)c3Cl)cc1 (stereo not given),-0.0833% (inactive)
22,CCOC(=O)C1=C[C@]2(CC)CCCN3CCc4c(n1c1ccccc41)[C@@H]32,0.103% (inactive)
23,OC(CN1CCC(Cc2ccc(F)cc2)CC1)c1ccc(Cl)cc1 (stereo not given),2.93% (inactive)

# Target: DNA polymerase III PolC-type (Bacillus subtilis (strain 168)) (UniProt P13267)
# Assay: qHTS Validation Assay for the Inhibitors of DNA Replication in Gram-Positive Bacteria (AID 485295); note: potency is the fitted concentration of half-maximal effect;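 for activity change, negative = inhibition: reconstituted holoenzyme with PolC plus beta clamp SSB and primase; PicoGreen fluorescence of double-stranded DNA made on primed circular M13 template; 0% = DMSO wells and -100% = EDTA-quenched background wells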
# Conditions: Gram-positive bacterial DNA replication assay; series mostly up to 57.1 µM; activity change, negative = inhibition: at the top concentration
# Procedure, shortened: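 Inhibition of DNA synthesis by the reconstituted PolC holoenzyme, monitored through PicoGreen staining of dsDNA formed from ssM13Gori, dNTPs and NTPs, with compound preincubation and room-temperature reaction.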
# Chain of DNA polymerase III PolC-type (Bacillus subtilis (strain 168)) (P13267 whole entry, looked up): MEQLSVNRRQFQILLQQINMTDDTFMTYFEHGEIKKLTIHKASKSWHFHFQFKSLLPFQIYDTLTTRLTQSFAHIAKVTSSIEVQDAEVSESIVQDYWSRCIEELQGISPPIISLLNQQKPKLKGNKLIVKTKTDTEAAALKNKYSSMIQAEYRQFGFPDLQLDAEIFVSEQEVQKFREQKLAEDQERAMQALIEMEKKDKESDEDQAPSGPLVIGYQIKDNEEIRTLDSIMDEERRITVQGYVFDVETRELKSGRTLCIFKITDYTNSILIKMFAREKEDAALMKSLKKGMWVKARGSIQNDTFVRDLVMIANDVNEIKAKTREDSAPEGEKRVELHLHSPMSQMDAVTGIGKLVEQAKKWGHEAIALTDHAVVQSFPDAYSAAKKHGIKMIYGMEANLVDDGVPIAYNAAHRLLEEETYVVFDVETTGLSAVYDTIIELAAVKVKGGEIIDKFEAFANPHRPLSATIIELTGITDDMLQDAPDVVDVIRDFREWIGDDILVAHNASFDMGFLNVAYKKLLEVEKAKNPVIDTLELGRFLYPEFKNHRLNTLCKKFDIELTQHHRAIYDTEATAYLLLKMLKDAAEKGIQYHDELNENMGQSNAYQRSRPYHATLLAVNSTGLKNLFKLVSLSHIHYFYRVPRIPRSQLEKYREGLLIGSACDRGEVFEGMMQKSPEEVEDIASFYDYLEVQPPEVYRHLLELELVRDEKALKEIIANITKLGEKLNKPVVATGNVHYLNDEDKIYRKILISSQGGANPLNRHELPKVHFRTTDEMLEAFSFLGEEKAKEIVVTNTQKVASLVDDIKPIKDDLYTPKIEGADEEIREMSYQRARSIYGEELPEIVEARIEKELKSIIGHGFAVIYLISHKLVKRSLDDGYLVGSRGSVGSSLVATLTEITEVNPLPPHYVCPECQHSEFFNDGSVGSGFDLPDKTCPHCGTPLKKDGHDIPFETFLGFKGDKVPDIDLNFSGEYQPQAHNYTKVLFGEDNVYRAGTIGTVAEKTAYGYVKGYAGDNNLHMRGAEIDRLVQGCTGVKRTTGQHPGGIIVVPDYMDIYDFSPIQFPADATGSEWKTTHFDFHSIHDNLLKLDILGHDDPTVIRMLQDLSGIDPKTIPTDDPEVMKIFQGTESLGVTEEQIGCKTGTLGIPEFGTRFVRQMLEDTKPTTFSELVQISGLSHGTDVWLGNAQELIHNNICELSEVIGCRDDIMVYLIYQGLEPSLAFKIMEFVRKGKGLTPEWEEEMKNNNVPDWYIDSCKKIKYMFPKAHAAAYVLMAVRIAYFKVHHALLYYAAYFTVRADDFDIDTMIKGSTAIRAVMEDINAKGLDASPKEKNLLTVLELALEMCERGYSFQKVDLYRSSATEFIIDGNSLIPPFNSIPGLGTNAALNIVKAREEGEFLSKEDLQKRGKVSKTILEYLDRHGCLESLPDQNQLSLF
Structure (SMILES),"activity change, negative = inhibition",Potency
CCOC(=O)N1CCC(=C2c3ccc(Cl)cc3CCc3cccnc32)CC1,-7% (inactive),
O=C(Nc1nc2ccccc2n1CCN1CCOCC1)c1cccc([N+](=O)[O-])c1,-5.27% (inactive),
C[C@]12CCC(=O)C=C1CC[C@@H]1[C@@H]2[C@@H](O)C[C@@]2(C)[C@H]1CC[C@]2(O)C(=O)CO,6.86% (inactive),
NNCCc1ccccc1,-5.78% (inactive),
NC(N)=NC(=O)c1nc(Cl)c(N)nc1N,0.143% (inactive),
NCCc1ccc(O)c(O)c1,-13.4% (inactive),
Cc1[nH]c(=O)c(C#N)cc1-c1ccncc1,2.15% (inactive),
NC[C@H](O)c1ccc(O)c(O)c1,-2.94% (inactive),
Cc1[nH]c(=O)c(C#N)cc1-c1ccc2nccn2c1,-4.81% (inactive),
Cc1cccc(-c2[nH]c(C(C)(C)C)nc2-c2ccc3nccnc3c2)n1,0.193% (inactive),
OC(CCN1CCCCC1)(c1ccccc1)C1CC2C=CC1C2 (stereo not given),4.25% (inactive),
O=C1CCc2cc(OCCCCc3nnnn3C3CCCCC3)ccc2N1,4.26% (inactive),
Cc1oncc1C(=O)Nc1ccc(C(F)(F)F)cc1,-10.4% (inactive),
Nc1ncnc2nc(-c3ccc(N4CCOCC4)nc3)cc(-c3cccc(Br)c3)c12,-10.3% (inactive),
Nc1nc2ccc(OC(F)(F)F)cc2s1,1.49% (inactive),
Nc1nc2c(ncn2COCCO)c(=O)[nH]1,5.08% (inactive),
Clc1cccc(Cl)c1NC1=NCCN1,-2.71% (inactive),
c1ccc([C@H]2CN3CCSC3=N2)cc1,4.99% (inactive),
CC(C)(Sc1ccc(CCN(CCCCC2CCCCC2)C(=O)NC2CCCCC2)cc1)C(=O)O,,26.7 µM (active)
Cn1cnc([N+](=O)[O-])c1Sc1ncnc2nc[nH]c12,1.74% (inactive),
CCC(C)N(C)C(=O)c1cc2ccccc2c(-c2ccccc2Cl)n1 (stereo not given),1.93% (inactive),
CCOC(=O)C1=C[C@]2(CC)CCCN3CCc4c(n1c1ccccc41)[C@@H]32,4.51% (inactive),
OC(CN1CCC(Cc2ccc(F)cc2)CC1)c1ccc(Cl)cc1 (stereo not given),2.49% (inactive),
